Experimental data: PubChem BioAssay AID1159580 (chemical genetic matrix, 2015)
Hit rate of the full screen: of about 5,500 compounds, about 2,000 (36%) were called active. About 18% were inconclusive and are not listed. Rule as the data show it: active = normalized growth mostly below about 0.91 (no sharp cut-off); inconclusive = no clear call, values can overlap the other calls; inactive = mostly above about 0.92. The list shows a part of the results.

Assay: chemical genetic growth profiling, strain panel (AID 1159580);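 also: tested at 20 µM; growth read once vehicle control cultures reached saturation at 30 °C; 1 = growth at the plate median or of vehicle wells; lower values mean less growth of the strain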
Details: growth OD

Measured: normalized growth

Oc1ccc2c(c1)OCC1(O)Cc3cc(O)c(O)cc3C21 (configuration not stated)
inactive: S. cerevisiae deletion strains, locus YJL187C, strain SWE1, hits give low values 1.02 | S. cerevisiae deletion strains, locus YJR066W, strain TOR1, hits give low values 0.906 | S. cerevisiae deletion strains, locus YKL009W, strain mrt4, hits give low values 1.03 | S. cerevisiae deletion strains, locus YKL068W, hits give low values 0.997 | S. cerevisiae deletion strains, locus YKL085W, strain MDH1 (second series), hits give low values 0.978 | S. cerevisiae deletion strains, locus YKL085W, strain MDH1, hits give low values 0.978 | S. cerevisiae deletion strains, locus YKL160W, strain elf1, hits give low values 1.02 | S. cerevisiae deletion strains, locus YKR001C, strain vps1, hits give low values 1.03 | S. cerevisiae deletion strains, locus YKR026C, strain gcn3, hits give low values 1.04 | S. cerevisiae deletion strains, locus YKR091W, strain srl3, hits give low values 1.02 | S. cerevisiae deletion strains, locus YLL001W, strain dnm1, hits give low values 1.03 | S. cerevisiae deletion strains, locus YLL026W, hits give low values 1.02 | S. cerevisiae deletion strains, locus YLL041C, strain sdh2, hits give low values 1.02 | S. cerevisiae deletion strains, locus YLR027C, strain aat2, hits give low values 1.01 | S. cerevisiae deletion strains, locus YLR039C, strain RIC1, hits give low values 0.991 | S. cerevisiae deletion strains, locus YLR058C, strain SHM2, hits give low values 0.959 | S. cerevisiae deletion strains, locus YLR102C, strain apc9, hits give low values 0.991 | S. cerevisiae deletion strains, locus YLR113W, strain HOG1, hits give low values 1.05 | S. cerevisiae deletion strains, locus YLR221C, strain rsa3, hits give low values 1.02 | S. cerevisiae deletion strains, locus YLR258W, strain gsy2, hits give low values 1.03 | S. cerevisiae deletion strains, locus YLR262C, strain YPT6 (second series), hits give low values 1.04 | S. cerevisiae deletion strains, locus YLR268W, strain sec22, hits give low values 1.05 | S. cerevisiae deletion strains, locus YLR320W, strain mms22, hits give low values 1.04 | S. cerevisiae deletion strains, locus YLR342W, strain FKS1 (second series), hits give low values 1.05 | S. cerevisiae deletion strains, locus YLR342W, strain FKS1, hits give low values 1.03 | S. cerevisiae deletion strains, locus YLR357W, strain rsc2, hits give low values 1.03 | S. cerevisiae deletion strains, locus YLR370C, strain arc18, hits give low values 1.02 | S. cerevisiae deletion strains, locus YLR371W, strain rom2, hits give low values 0.988 | S. cerevisiae deletion strains, locus YLR384C, strain iki3, hits give low values 1.02 | S. cerevisiae deletion strains, locus YLR418C, strain cdc73, hits give low values 0.991 | S. cerevisiae deletion strains, locus YML016C, strain PPZ1, hits give low values 0.997 | S. cerevisiae deletion strains, locus YML032C, strain rad52, hits give low values 1.05 | S. cerevisiae deletion strains, locus YML120C, strain ndi1, hits give low values 1.03 | S. cerevisiae deletion strains, locus YML124C, strain tub3, hits give low values 0.999 | S. cerevisiae deletion strains, locus YMR058W, strain fet3, hits give low values 1.02 | S. cerevisiae deletion strains, locus YMR078C, strain ctf18, hits give low values 0.988 | S. cerevisiae deletion strains, locus YMR125W, strain sto1, hits give low values 1.04 | S. cerevisiae deletion strains, locus YMR129W, hits give low values 1.02 | S. cerevisiae deletion strains, locus YMR205C, strain PFK2, hits give low values 1.06 | S. cerevisiae deletion strains, locus YMR223W, strain ubp8, hits give low values 0.981 | S. cerevisiae deletion strains, locus YMR231W, strain pep5, hits give low values 1 | S. cerevisiae deletion strains, locus YMR307W, strain GAS1, hits give low values 1.11 | S. cerevisiae deletion strains, locus YNL067W, strain RPL9B, hits give low values 0.959 | S. cerevisiae deletion strains, locus YNL071W, strain lat1, hits give low values 1.03 | S. cerevisiae deletion strains, locus YNL128W, strain TEP1, hits give low values 0.983 | S. cerevisiae deletion strains, locus YNL183C, strain NPR1, hits give low values 0.948 | S. cerevisiae deletion strains, locus YNL209W, strain ssb2, hits give low values 1.01 | S. cerevisiae deletion strains, locus YNL233W, strain BNI4, hits give low values 1 | S. cerevisiae deletion strains, locus YNL248C, strain rpa49, hits give low values 1.03 | S. cerevisiae deletion strains, locus YNL250W, strain rad50, hits give low values 0.957 | S. cerevisiae deletion strains, locus YNL271C, strain bni1, hits give low values 0.983 | S. cerevisiae deletion strains, locus YNL298W, strain CLA4, hits give low values 0.996 | S. cerevisiae deletion strains, locus YNL307C, strain MCK1, hits give low values 0.994 | S. cerevisiae deletion strains, locus YNL322C, strain KRE1 (second series), hits give low values 1.02 | S. cerevisiae deletion strains, locus YNL322C, strain KRE1, hits give low values 0.981 | S. cerevisiae deletion strains, locus YNR049C, strain mso1, hits give low values 1.02 | S. cerevisiae deletion strains, locus YNR052C, strain pop2, hits give low values 0.959 | S. cerevisiae deletion strains, locus YOL006C, strain TOP1, hits give low values 1.18 | S. cerevisiae deletion strains, locus YOL012C, strain htz1 0.665 | S. cerevisiae deletion strains, locus YOL147C, strain pex11, hits give low values 1 | S. cerevisiae deletion strains, locus YOR001W, strain rrp6, hits give low values 1.04 | S. cerevisiae deletion strains, locus YOR061W, strain CKA2, hits give low values 1.03 | S. cerevisiae deletion strains, locus YOR069W, strain VPS5, hits give low values 1 | S. cerevisiae deletion strains, locus YOR070C, strain gyp1, hits give low values 1.01 | S. cerevisiae deletion strains, locus YOR080W, strain dia2, hits give low values 1.01 | S. cerevisiae deletion strains, locus YOR083W, strain WHI5, hits give low values 1.02 | S. cerevisiae deletion strains, locus YOR106W, strain vam3, hits give low values 1.05 | S. cerevisiae deletion strains, locus YOR136W, strain idh2, hits give low values 1.01 | S. cerevisiae deletion strains, locus YOR144C, strain elg1, hits give low values 1.01 | S. cerevisiae deletion strains, locus YOR184W, strain ser1, hits give low values 1.09 | S. cerevisiae deletion strains, locus YOR231W, strain MKK1, hits give low values 1.01 | S. cerevisiae deletion strains, locus YOR265W, strain rbl2, hits give low values 1.02 | S. cerevisiae deletion strains, locus YOR270C, strain vph1, hits give low values 1.16 | S. cerevisiae deletion strains, locus YOR290C, strain snf2, hits give low values 1.04 | S. cerevisiae deletion strains, locus YOR316C, strain cot1, hits give low values 0.986 | S. cerevisiae deletion strains, locus YPL051W, strain arl3, hits give low values 1.01 | S. cerevisiae deletion strains, locus YPL055C, strain LGE1, hits give low values 1.06 | S. cerevisiae deletion strains, locus YPL078C, strain atp4, hits give low values 1.03 | S. cerevisiae deletion strains, locus YPL106C, strain sse1, hits give low values 0.99 | S. cerevisiae deletion strains, locus YPL240C, strain hsp82, hits give low values 1.02 | S. cerevisiae deletion strains, locus YPL256C, strain CLN2, hits give low values 0.995 | S. cerevisiae deletion strains, locus YPR119W, strain clb2, hits give low values 0.978 | S. cerevisiae deletion strains, locus YPR141C, strain kar3, hits give low values 0.964 | S. cerevisiae deletion strains, locus YPR163C, strain tif3, hits give low values 0.996 | S. cerevisiae deletion strains, locus YPR167C, strain met16, hits give low values 0.992 | S. cerevisiae deletion strains, strain wtn01, hits give low values 1.02 | S. cerevisiae strains, strain wild type, hits give low values 1.03
